Test results published in PubChem BioAssay (NCATS).
For part of these data: Potency and affinity values are given separately. The source made the active and inactive calls. Entries that show only a call come without a potency.

What was measured:
[1] = Ebola virus entry assay, blue channel fluorescence
[2] = Ebola virus entry assay, green fluorescence channel
[3] = Ebola virus entry assay, ratio channel readout
[4] = Ebola virus entry assay, blue channel fluorescence; remark: listed apart in the source
[5] = Ebola virus entry assay, green channel fluorescence
[6] = Ebola virus entry assay, blue channel fluorescence; remark: listed apart in the source
[7] = Ebola virus entry assay, ratio channel
[8] = qHTS profiling of the MIPE4 collection as inhibitors of Plasmodium falciparum (DD2) proliferation (AID 743345); details: P. falciparum Dd2 in erythrocytes, SYBR Green DNA, 72 h; at 28.5 µM (top of the series) unless noted
In short: (§1)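 Erythrocytes infected with P. falciparum (0.3% parasitemia, 2.5% hematocrit) incubated with compounds 72 h at 37 C, 5% CO2. Lysis with saponin/Triton buffer containing SYBR Green I, overnight at room temperature in the dark; DNA fluorescence (485/535 nm) normalised to 0.29 uM artemisinin and DMSO.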

[9] = qHTS profiling of the MIPE4 collection as inhibitors of Plasmodium falciparum (HB3) proliferation (AID 743347); details: P. falciparum HB3 in erythrocytes, SYBR Green DNA, 72 h; at 28.5 µM (top of the series) unless noted
In short: as §1

Q: With `Nc1ccc(S(=O)(=O)c2ccc(N)cc2)cc1` as the compound, how does the outcome [1] read?
A: inactive

Q: And the outcome [2]?
A: inactive

Q: What about the outcome [3] of the same compound?
A: inactive

Q: What about the outcome [4] of the same compound?
A: inactive

Q: And the outcome [5]?
A: inactive

Q: And the outcome [6]?
A: inactive

Q: With `NCCCCCC(=O)O` as the compound, how does the outcome [1] read?
A: inactive

Q: And the outcome [2]?
A: inactive

Q: And the outcome [3]?
A: inactive

Q: What about the outcome [4] of the same compound?
A: inactive

Q: And the outcome [7]?
A: inactive

Q: What about the outcome [5] of the same compound?
A: inactive

Q: And the outcome [6]?
A: inactive

Q: Which outcome [1] does the source give for `COc1cc(C(=O)NS(=O)(=O)c2ccccc2C)ccc1Cc1cn(C)c2ccc(NC(=O)OC3CCCC3)cc12` here?
A: inactive

Q: What about the outcome [2] of the same compound?
A: inactive

Q: And the outcome [3]?
A: inactive

Q: What about the outcome [4] of the same compound?
A: inactive

Q: And the outcome [7]?
A: inactive

Q: And the outcome [5]?
A: inactive

Q: And the outcome [6]?
A: inactive

Q: What does the source list for `O=C(N[C@H](CO)[C@H](O)c1ccc([N+](=O)[O-])cc1)C(Cl)Cl`?
A: outcome [1]: inactive; outcome [2]: inactive; outcome [3]: inactive; outcome [7]: inactive; outcome [5]: inactive; outcome [6]: inactive

Q: Which outcome [1] does the source give for `CN1C(C(=O)Nc2ccccn2)=C(O)c2ccccc2S1(=O)=O` here?
A: inactive

Q: What about the outcome [2] of the same compound?
A: inactive

Q: What about the outcome [3] of the same compound?
A: inactive

Q: And the outcome [4]?
A: inactive

Q: And the outcome [5]?
A: inactive

Q: What about the outcome [6] of the same compound?
A: inactive

Q: Which parasite growth remaining, % of DMSO control (lower = more inhibition) [8] does the source give for `CC(C)[C@H](N)C(=O)OCCOCn1cnc2c(=O)[nH]c(N)nc21` here?
A: 94%

Q: What about the growth, % of control [9] of the same compound?
A: 102%

Q: What about the outcome [1] of the same compound?
A: inactive

Q: And the outcome [2]?
A: inactive

Q: And the outcome [3]?
A: inactive

Q: And the outcome [7]?
A: inactive

Q: What about the outcome [5] of the same compound?
A: inactive

Q: And the outcome [6]?
A: inactive

Q: With `C[C@](N)(Cc1ccc(O)cc1)C(=O)O` as the compound, how does the outcome [1] read?
A: inactive

Q: What about the outcome [2] of the same compound?
A: inactive

Q: What about the outcome [3] of the same compound?
A: inactive

Q: What about the outcome [4] of the same compound?
A: inactive

Q: What about the outcome [7] of the same compound?
A: inactive

Q: And the outcome [5]?
A: inactive

Q: And the outcome [6]?
A: inactive

Q: Which results are given for `C#CCN[C@@H]1CCc2ccccc21`?
A: outcome [1]: inactive; outcome [2]: inactive; outcome [3]: inactive; outcome [4]: inactive; outcome [7]: inactive; outcome [5]: inactive; outcome [6]: inactive

Q: Which parasite growth remaining, % of DMSO control (lower = more inhibition) [8] does the source give for `CCC1(C)CC(=O)NC1=O` (stereo not drawn) here?
A: 111%

Q: What about the outcome [1] of the same compound?
A: inactive

Q: And the outcome [2]?
A: inactive

Q: What about the outcome [3] of the same compound?
A: inactive

Q: What about the outcome [4] of the same compound?
A: inactive

Q: And the outcome [7]?
A: inactive

Q: And the outcome [5]?
A: inactive

Q: What about the outcome [6] of the same compound?
A: inactive

Q: What does the source list for `C[N+]1(C)CCCC(OC(=O)C(O)(c2ccccc2)c2ccccc2)C1` (stereo not drawn)?
A: outcome [1]: inactive; outcome [2]: inactive; outcome [3]: inactive; outcome [7]: inactive; outcome [5]: inactive; outcome [6]: inactive

Q: With `C=CCC1([C@H](C)CCC)C(=O)NC(=O)NC1=O` as the compound, how does the outcome [1] read?
A: inactive

Q: What about the outcome [2] of the same compound?
A: inactive

Q: What about the outcome [3] of the same compound?
A: inactive

Q: What about the outcome [4] of the same compound?
A: inactive

Q: And the outcome [5]?
A: inactive

Q: What about the outcome [6] of the same compound?
A: inactive

Q: With `Nc1nc(Cl)nc2c1ncn2[C@@H]1O[C@H](CO)[C@@H](O)[C@@H]1F` as the compound, how does the outcome [1] read?
A: inactive

Q: And the outcome [2]?
A: inactive

Q: And the outcome [3]?
A: inactive

Q: What about the outcome [5] of the same compound?
A: inactive

Q: And the outcome [6]?
A: inactive

Q: With `NC(=O)c1cnccn1` as the compound, how does the outcome [1] read?
A: inactive

Q: And the outcome [2]?
A: inactive

Q: And the outcome [3]?
A: inactive

Q: What about the outcome [4] of the same compound?
A: inactive

Q: And the outcome [5]?
A: inactive

Q: And the outcome [6]?
A: inactive

Q: For `C[C@]12CCC(=O)C=C1CC[C@H]1[C@@H]3CC[C@](O)(C(=O)CO)[C@@]3(C)C[C@H](O)[C@@]12F`, which outcome [1] is on record?
A: inactive

Q: What about the outcome [2] of the same compound?
A: inactive

Q: What about the outcome [3] of the same compound?
A: inactive

Q: What about the outcome [7] of the same compound?
A: inactive

Q: And the outcome [5]?
A: inactive

Q: And the outcome [6]?
A: inactive

Q: Which results are given for `S=P(N1CC1)(N1CC1)N1CC1`?
A: outcome [1]: inactive; outcome [2]: inactive; outcome [3]: inactive; outcome [7]: inactive; outcome [5]: inactive; outcome [6]: inactive

Q: What does the source list for `Clc1ccc2nsnc2c1NC1=NCCN1`?
A: outcome [1]: inactive; outcome [2]: inactive; outcome [3]: inactive; outcome [4]: inactive; outcome [5]: inactive; outcome [6]: inactive

Q: What does the source list for `OCCOCCN1CCN(C2=Nc3ccccc3Sc3ccccc32)CC1`?
A: outcome [1]: inactive; outcome [2]: inactive; outcome [3]: inactive; outcome [4]: inactive; outcome [6]: inactive

Q: For `NC(=O)N1c2ccccc2C=Cc2ccccc21`, which outcome [1] is on record?
A: inactive

Q: What about the outcome [2] of the same compound?
A: inactive

Q: And the outcome [3]?
A: inactive

Q: What about the outcome [7] of the same compound?
A: inactive

Q: What about the outcome [5] of the same compound?
A: inactive

Q: And the outcome [6]?
A: inactive

Q: With `CN=C(NC#N)NCCSCc1nc[nH]c1C` as the compound, how does the outcome [1] read?
A: inactive

Q: What about the outcome [2] of the same compound?
A: inactive

Q: What about the outcome [3] of the same compound?
A: inactive

Q: What about the outcome [4] of the same compound?
A: inactive

Q: What about the outcome [7] of the same compound?
A: inactive

Q: What about the outcome [5] of the same compound?
A: inactive

Q: And the outcome [6]?
A: inactive

Q: For `CC(NC(C)(C)C)C(=O)c1cccc(Cl)c1` (stereo not drawn), which parasite growth remaining, % of DMSO control (lower = more inhibition) [8] is on record?
A: 55.9%

Q: And the growth, % of control [9]?
A: 7.91%

Q: And the outcome [1]?
A: inactive

Q: And the outcome [2]?
A: inactive

Q: And the outcome [3]?
A: inactive

Q: What about the outcome [4] of the same compound?
A: inactive

Q: What about the outcome [5] of the same compound?
A: inactive

Q: And the outcome [6]?
A: inactive

Q: With `CCN1CC(CCN2CCOCC2)C(c2ccccc2)(c2ccccc2)C1=O` (stereo not drawn) as the compound, how does the outcome [1] read?
A: inactive

Q: What about the outcome [2] of the same compound?
A: inactive

Q: What about the outcome [3] of the same compound?
A: inactive

Q: And the outcome [7]?
A: inactive

Q: And the outcome [5]?
A: inactive

Q: What about the outcome [6] of the same compound?
A: inactive

Q: Which parasite growth remaining, % of DMSO control (lower = more inhibition) [8] does the source give for `O=C(O)CCCc1ccc(N(CCCl)CCCl)cc1` here?
A: 82.7%

Q: And the growth, % of control [9]?
A: 54.2%

Q: What about the outcome [1] of the same compound?
A: inactive

Q: And the outcome [2]?
A: inactive

Q: What about the outcome [3] of the same compound?
A: inactive

Q: And the outcome [7]?
A: inactive

Q: And the outcome [5]?
A: inactive

Q: And the outcome [6]?
A: inactive

Q: Which results are given for `CC(CCc1ccc(O)cc1)NCCc1ccc(O)c(O)c1` (stereo not drawn)?
A: outcome [1]: inactive; outcome [2]: inactive; outcome [3]: inactive; outcome [5]: inactive; outcome [6]: inactive

Q: With `NC(N)=Nc1nc(CSCC/C(N)=N/S(N)(=O)=O)cs1` as the compound, how does the outcome [1] read?
A: inactive

Q: What about the outcome [2] of the same compound?
A: inactive

Q: What about the outcome [3] of the same compound?
A: inactive

Q: And the outcome [5]?
A: inactive

Q: And the outcome [6]?
A: inactive
